Bioassay records from PubChem BioAssay.
rCAG binder: r(CAG) repeat RNA binding. TO-PRO-1 dye displacement fluorescence. inhibition, % at 3 µM. 370,000 tested, 1.3% active;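 active means inhibition above the plate cutoff, the mean of all test compounds on that plate plus 3 SD, cut at about 35% in these data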;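 further: 0% = DMSO alone and 100% = 100 µM mitoxantrone as full dye displacement; higher means more dye released from RNA so lower well fluorescence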
LEDGF integ inh: blocks HIV-1 LEDGF/p75-dependent DNA integration | TR-FRET IN-LEDGF/p75 DNA integration, Eu/Cy5 | inhibition, % at 3.7 µM | 370,000 tested, 0.64% active | AID 743269;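 active means inhibition above the screen-wide mean plus 3 SD, cut at about 13% in these data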;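 further: signal is the Cy5 over europium emission ratio at 671 and 618 nm; 0% = plate median of compound wells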
PG9 binder: binds the HIV-1 gp120 antibody PG9; TR-FRET gp120-PG9 antibody binding; inhibition, % at 6.7 µM; 360,000 tested, 0.43% active; in the data active means inhibition above about 8.5%
MBD2 DNA inh: MBD2-methylated oligo binding inhibition; 370,000 tested, 0.31% active; TR-FRET, MBD2 binding to methylated oligonucleotide; Q9UBB5; inhibition, % at 4.4 µM; in the data active means inhibition above about 13%
UHRF1 binding: blocks human UHRF1 binding to methylated DNA. 370,000 tested, 0.75% active. UHRF1 binding to methylated oligo, TR-FRET. Q96T88. AID 687016. inhibition, % at 4.4 µM; in the data active means inhibition above about 21%;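 further: UHRF1 SRA domain binding a hemimethylated CpG hairpin DNA probe; 0% = median of test compound wells and 100% = reference inhibitor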
DNMT1 block: DNMT1 (human) enzyme inhibition. inhibition (reported as % activation of signal), % at 10 µM. AID 588458. P26358. DNMT1 molecular beacon, Hinp1I cleavage, fluorescence. 360,000 tested, 0.83% active; in the data active means inhibition above about 50%
The depositor's hits bear a star; i = inactive; / = no result shown; + = active, no number. Most compounds without a hit are left out; they make up all but 3.5% or so of the library.

SMILES	rCAG binder	LEDGF integ inh	PG9 binder	MBD2 DNA inh	UHRF1 binding	DNMT1 block
COc1ccc(/C=C/C(=O)Nc2ccc(NC(C)=O)cc2)cc1S(=O)(=O)N1CCOCC1	5.1	-3.2	-0.5	-0.3	32.2*	2.0
Cc1cc(C(=O)OCC(=O)N2CCC(C)CC2)c2ccccc2n1	-1.8	34.9*	-1.1	-2.4	1.7	2.0
Cc1ccc2nc(-c3ccco3)c(CC(C)(C)C)n2c1	19.3	10.3	-0.3	-0.4	22.6*	4.2
O=C(CSc1nncs1)N1CCN(C(=O)c2ccco2)CC1	5.1	-2.1	0.6	3.4	36.5*	-0.6
CCOc1ccc(C(=O)NCC(C)NC(=O)c2ccc(OCC)cc2)cc1 (stereo not given)	-1.6	3.7	-2.1	6.1	23.5*	5.2
CCN(CC(=O)NCc1cccs1)S(=O)(=O)c1cccc(C(C)=O)c1	4.3	-1.3	-0.2	5.1	24.4*	-3.9
COC(=O)c1ccc(CNC(=O)c2ccc(S(=O)(=O)N3CCCC(C)C3)cc2)cc1 (stereo not given)	4.7	2.5	0.5	3.8	-0.3	50.0*
O=C(O)c1ccccc1C1Nc2ccccc2C(=O)N1CCCN1CCOCC1 (stereo not given)	0.1	2.5	-3.8	4.7	40.2*	1.2
Cc1ccc(S(=O)(=O)N2CCOCC2)cc1C(=O)OCC(=O)NC1CCS(=O)(=O)C1 (stereo not given)	5.1	-6.4	-1.2	-2.9	21.5*	2.1
Cn1[nH]c2c(c1=O)[C@H](c1ccc(F)cc1)O[C@H](CCc1ccccc1)C2	9.4	0.6	0.7	-7.5	-5.6	-26.0
CCC(Cc1ccccc1)NCc1c(C(=O)O)c(C)n(Cc2ccccc2)c1C (stereo not given)	-0.1	-8.9	1.2	-0.7	29.7*	-2.8
C#CCn1c2ccccc2c2nc3ccccc3nc21	-1.6	-2.1	-0.7	0.3	23.1*	0.9
CCn1c(SCC(=O)NCc2ccc3c(c2)OCO3)nc2c(c1=O)SCC2	0.5	17.8*	1.5	-2.6	0.8	0.8
COc1ccc(-c2cc(C(=O)Nc3ccc(S(=O)(=O)Nc4onc(C)c4C)cc3)c3ccccc3n2)cc1	74.5*	60.2*	-0.5	2.7	2.6	-12.3
Cc1ccc(C2CCC3(CCC(=O)N3CCO)CC2)cc1 (stereo not given)	-2.6	3.0	/	1.7	2.2	/
O=C(COC(=O)c1cc(F)cc(F)c1)NCCCc1ccccc1	-5.5	0.7	1.0	6.9	85.2*	2.5
COC(=O)c1c(NC(=O)CSc2n[nH]c(N)n2)sc(C)c1C	5.0	3.6	0.2	-2.5	-3.0	-10.3
COc1ccc(N2CCN(C(=O)c3cc4c(s3)-c3ccccc3S(=O)(=O)C4)CC2)cc1	0.9	0.7	-1.6	4.8	22.3*	-1.2
O=C(NNC(=O)c1cccc2ccccc12)c1ccc(Cl)cc1	2.1	-1.2	1.4	3.0	3.8	-2.5
Cc1noc(C)c1S(=O)(=O)NCc1ccc(CN(C)C)cc1	0.5	0.0	-1.0	2.9	33.5*	-1.4
COC(=O)[C@]12C[C@H](CC(=O)NCC3CCCCC3)C(=O)N(Cc3ccc(Cl)cc3Cl)C1=C[C@H](C(C)(C)C)O[C@@H]2C	8.1	-1.9	/	-3.8	0.2	/
Cc1noc(C)c1C(=O)N1CCCC(C)(C(=O)NS(=O)(=O)C2CC2)C1 (stereo not given)	0.0	-1.7	0.7	1.4	0.4	1.6
COC1=C/C(=C/c2c(N)n3nc(CC(=O)N4CCCC4)sc3nc2=O)C=CC1=O	18.2	5.3	-4.2	-1.2	7.2	0.8
CC(/C=N/n1c(COc2ccccc2)n[nH]c1=S)=C\c1ccccc1	40.9*	-0.4	2.1	-3.3	-2.8	-7.3
CCN(CC)S(=O)(=O)c1cc(C(=O)Nc2ccccc2[N+](=O)[O-])ccc1Cl	0.9	0.1	-1.1	6.1	21.6*	9.4
SMILES	rCAG binder	LEDGF integ inh	PG9 binder	MBD2 DNA inh	UHRF1 binding	DNMT1 block
Cc1ccc(S(=O)(=O)N2[C@@H](c3ccc(Cl)c(Cl)c3)C(C(=O)O)=C[C@H]2C(C)(C)C)cc1	/	/	/	/	/	5.3
COc1ccc(C2CC(=O)C(c3ccc(Cl)c(Cl)c3)=CN2Cc2ccccc2)cc1 (stereo not given)	6.9	2.7	-0.8	-2.6	-0.2	/
CC1(OC(=O)c2cccs2)C(=O)C=C2C=C3CCCN3C=C2C1=O (stereo not given)	/	/	/	/	/	100.5*
c1coc(-c2nc3c4ccccc4ccn3c2Cc2ccsc2)c1	14.7	5.2	-1.1	7.0	21.7*	/
CC(CCN1CCC(C(O)(c2ccccc2)c2ccccc2)CC1)Oc1cccc(C(F)(F)F)c1 (stereo not given)	-0.6	-2.8	/	-4.1	-0.7	/
O=S(=O)(NC1CCCC1)c1ccc(S(=O)(=O)N2CCN(c3ccccc3)CC2)cc1	-0.7	2.2	0.3	3.4	-2.5	11.1
COCc1cc(N2CCNC[C@@H]2C)ccc1N1CCN(Cc2ccccc2)[C@H](C)C1	5.0	1.1	-0.3	-1.7	-1.0	/
O=C1C=C(c2ccccc2Oc2ccccc2)C[C@@H](c2ccc(F)cc2)C1	4.8	3.9	-1.8	10.9	21.8*	-0.9
N#CC(C#N)=C1C=C2C=C(N3CCCCCC3)CCC2CC1 (stereo not given)	i	-7.8	-9.9	-50.2	-235.7	+
CCC1CCc2sc(C(=O)Nc3cc(S(=O)(=O)N4CCOCC4)ccc3OC)cc2C1 (stereo not given)	/	4.2	/	3.0	-1.0	/
CCN(CC)c1ccc2cc(-c3nc4ccccc4[nH]3)c(=O)oc2c1	/	/	/	/	/	+
CCCCN1CN2Cc3cc(F)ccc3C2CS1(=O)=O (stereo not given)	3.4	-4.7	/	-5.6	-4.2	/
CCC(CC)C(=O)Nc1nnc(S(=O)(=O)N(CC)c2ccc(OC)cc2)s1	6.0	-0.6	0.2	0.3	0.3	-1.5
COc1ccc(S(=O)(=O)NC(=O)C2(C)CCN2C(=O)Cc2ccccc2)cc1OC (stereo not given)	1.5	-0.5	-0.3	2.5	-3.7	2.3
COc1ccc(CC(=O)NCc2cccc(Cl)c2)cc1S(=O)(=O)N1CCOCC1	6.2	-2.4	-0.2	-1.3	2.7	2.5
Cc1ccc(S(=O)(=O)N2CCCC2C(=O)N2CCc3ccccc3C2)cc1C (stereo not given)	2.3	-1.5	/	0.9	5.0	/
CCOC(=O)C1CCCN(Cc2cc(=O)oc3cc(C)c(C(C)C)cc23)C1 (stereo not given)	-7.0	0.5	-1.3	-0.5	26.4*	3.2
C=CCc1cccc2cc(C(=O)Nc3ccc(F)cc3)c(=O)oc12	0.5	-4.0	-0.9	7.4	5.8	9.4
CC(C)C1C(=O)N(Cc2cn(CC3CCCCC3)nn2)CCS(=O)(=O)N1Cc1ccc(-c2ccncc2)cc1 (stereo not given)	3.7	3.6	0.6	-5.5	0.1	-0.7
CC(C)Cc1nnc(NC(=O)CCS(=O)(=O)c2ccc(Cl)cc2)s1	-1.4	4.2	2.4	10.6	24.3*	2.3
CN1CCN(C2=CC3=CC(=C(C#N)C#N)CCC3CC2)CC1 (stereo not given)	/	/	/	/	/	+
O=S1(=O)C=C[C@@H](COCc2ccccc2)N1Cc1ccc(Br)cc1	-0.5	1.7	2.1	-4.8	1.9	-1.3
